Each target was assayed with ClCC(=O)N1CCc2nc(ncc2C1)-c1ccccc1 (assay: log2 ratio of Biotin-Ahx-Ub-VS probe labelling (compound/DMSO); higher = less target engagement, active = hit call of the paper (q ≤ 0.05, log2 ratio ≤ -1)). Conditions: compound concentration: 50uM; treatment time: 3 h.
In short: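 For activity-based profiling, 495 µg portions of HEK293T lysate in Tris/CHAPS/IGEPAL buffer with protease inhibitors were treated in triplicate with compound at 50 or 200 µM or with DMSO for 3 h. A 1 h incubation with Biotin-Ahx-Ub-VS (0.5 µM final) followed, then NeutrAvidin enrichment, LysC and trypsin digestion and diaPASEF LC-MS/MS. The compound/DMSO base-two log ratios were averaged from median-normalised label-free quantities using an unpaired t-test. Proteins needed at least 2 unique peptides to be included.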

UniProt Q70EL1, sequence (Q70EL1 whole entry): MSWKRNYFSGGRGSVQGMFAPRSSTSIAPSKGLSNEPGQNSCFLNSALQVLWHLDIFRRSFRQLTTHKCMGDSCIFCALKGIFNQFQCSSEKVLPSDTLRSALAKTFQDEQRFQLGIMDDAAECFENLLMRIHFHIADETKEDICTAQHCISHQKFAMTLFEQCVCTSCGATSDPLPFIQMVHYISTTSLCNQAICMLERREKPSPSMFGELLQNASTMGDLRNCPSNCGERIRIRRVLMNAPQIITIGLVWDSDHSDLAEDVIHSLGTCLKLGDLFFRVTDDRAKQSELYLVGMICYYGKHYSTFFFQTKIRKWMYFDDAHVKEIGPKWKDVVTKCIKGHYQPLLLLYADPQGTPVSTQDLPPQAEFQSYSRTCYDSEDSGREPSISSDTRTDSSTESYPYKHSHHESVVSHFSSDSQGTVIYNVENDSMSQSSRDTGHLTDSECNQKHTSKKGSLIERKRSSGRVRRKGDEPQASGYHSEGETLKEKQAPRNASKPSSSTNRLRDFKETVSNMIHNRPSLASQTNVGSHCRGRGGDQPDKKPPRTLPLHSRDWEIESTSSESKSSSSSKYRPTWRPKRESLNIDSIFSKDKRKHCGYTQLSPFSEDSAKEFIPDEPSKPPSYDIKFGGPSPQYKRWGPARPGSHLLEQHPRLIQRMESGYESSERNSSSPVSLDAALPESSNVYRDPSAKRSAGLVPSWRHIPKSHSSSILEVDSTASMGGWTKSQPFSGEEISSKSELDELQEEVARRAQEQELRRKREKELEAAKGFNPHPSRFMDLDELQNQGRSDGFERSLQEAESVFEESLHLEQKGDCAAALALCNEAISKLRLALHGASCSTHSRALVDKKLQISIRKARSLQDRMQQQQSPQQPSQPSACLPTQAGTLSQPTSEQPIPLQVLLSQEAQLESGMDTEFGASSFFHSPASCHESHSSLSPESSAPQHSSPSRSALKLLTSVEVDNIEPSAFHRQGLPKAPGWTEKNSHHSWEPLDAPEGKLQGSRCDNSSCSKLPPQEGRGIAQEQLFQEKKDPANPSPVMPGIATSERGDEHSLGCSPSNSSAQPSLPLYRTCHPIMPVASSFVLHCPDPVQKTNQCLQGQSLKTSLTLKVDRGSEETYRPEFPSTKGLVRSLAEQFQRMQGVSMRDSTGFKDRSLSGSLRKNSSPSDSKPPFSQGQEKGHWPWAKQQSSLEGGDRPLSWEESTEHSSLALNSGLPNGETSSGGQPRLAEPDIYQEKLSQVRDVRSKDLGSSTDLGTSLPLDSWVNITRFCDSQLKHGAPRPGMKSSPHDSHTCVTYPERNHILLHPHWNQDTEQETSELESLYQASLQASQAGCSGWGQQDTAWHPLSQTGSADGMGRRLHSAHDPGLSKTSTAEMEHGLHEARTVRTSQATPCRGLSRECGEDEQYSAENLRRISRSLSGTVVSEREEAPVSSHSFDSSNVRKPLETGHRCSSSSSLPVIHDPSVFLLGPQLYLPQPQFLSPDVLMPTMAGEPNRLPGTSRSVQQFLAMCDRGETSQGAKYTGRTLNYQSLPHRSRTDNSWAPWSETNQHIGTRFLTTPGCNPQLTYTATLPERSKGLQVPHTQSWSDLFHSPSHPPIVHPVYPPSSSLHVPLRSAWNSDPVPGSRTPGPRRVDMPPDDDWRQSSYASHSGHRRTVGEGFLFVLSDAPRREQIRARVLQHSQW
UniProt Q14694, sequence (Q14694 whole entry): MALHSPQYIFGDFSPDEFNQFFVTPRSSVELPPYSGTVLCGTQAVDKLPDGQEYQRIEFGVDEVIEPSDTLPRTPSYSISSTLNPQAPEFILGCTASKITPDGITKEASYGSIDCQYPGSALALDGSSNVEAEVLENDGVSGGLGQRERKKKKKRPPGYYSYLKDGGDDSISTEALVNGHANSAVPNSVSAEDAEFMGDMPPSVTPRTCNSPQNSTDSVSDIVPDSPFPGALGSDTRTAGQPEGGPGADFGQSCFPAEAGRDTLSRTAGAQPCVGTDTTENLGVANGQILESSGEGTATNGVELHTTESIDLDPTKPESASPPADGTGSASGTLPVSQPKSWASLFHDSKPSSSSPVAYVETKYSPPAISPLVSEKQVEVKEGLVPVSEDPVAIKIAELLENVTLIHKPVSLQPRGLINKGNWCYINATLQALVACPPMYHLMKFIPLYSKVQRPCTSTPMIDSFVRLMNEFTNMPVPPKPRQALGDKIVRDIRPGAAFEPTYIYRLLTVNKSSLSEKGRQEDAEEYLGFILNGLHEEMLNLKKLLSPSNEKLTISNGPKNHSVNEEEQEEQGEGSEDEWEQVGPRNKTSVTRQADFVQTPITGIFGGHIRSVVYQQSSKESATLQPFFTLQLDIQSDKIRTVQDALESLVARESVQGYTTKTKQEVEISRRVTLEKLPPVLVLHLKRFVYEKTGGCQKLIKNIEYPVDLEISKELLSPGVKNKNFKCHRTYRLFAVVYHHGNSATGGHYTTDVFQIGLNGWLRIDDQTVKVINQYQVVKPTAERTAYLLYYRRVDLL
UniProt Q8N6M0, sequence (Q8N6M0 whole entry): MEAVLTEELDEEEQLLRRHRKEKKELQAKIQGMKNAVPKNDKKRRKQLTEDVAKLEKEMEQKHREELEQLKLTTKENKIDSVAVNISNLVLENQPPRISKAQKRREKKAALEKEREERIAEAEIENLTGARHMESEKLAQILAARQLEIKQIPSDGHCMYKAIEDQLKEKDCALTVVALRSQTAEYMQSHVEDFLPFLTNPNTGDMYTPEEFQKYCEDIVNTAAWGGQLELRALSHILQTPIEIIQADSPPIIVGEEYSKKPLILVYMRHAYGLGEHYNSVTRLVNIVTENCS
UniProt Q9UPT9, sequence (Q9UPT9 whole entry): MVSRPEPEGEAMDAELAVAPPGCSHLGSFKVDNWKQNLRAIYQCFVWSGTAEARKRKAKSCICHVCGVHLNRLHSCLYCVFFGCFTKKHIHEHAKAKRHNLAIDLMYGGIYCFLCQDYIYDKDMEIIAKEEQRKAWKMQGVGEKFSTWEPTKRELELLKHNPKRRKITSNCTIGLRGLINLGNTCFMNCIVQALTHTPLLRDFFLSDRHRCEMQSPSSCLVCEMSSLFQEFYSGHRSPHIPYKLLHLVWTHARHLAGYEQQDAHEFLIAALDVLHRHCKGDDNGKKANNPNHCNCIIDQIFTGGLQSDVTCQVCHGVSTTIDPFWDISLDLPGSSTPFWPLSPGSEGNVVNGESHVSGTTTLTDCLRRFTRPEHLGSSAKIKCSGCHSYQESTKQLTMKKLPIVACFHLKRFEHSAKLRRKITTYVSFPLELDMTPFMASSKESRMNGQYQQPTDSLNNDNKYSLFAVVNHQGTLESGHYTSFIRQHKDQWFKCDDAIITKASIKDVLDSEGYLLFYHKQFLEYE
UniProt Q6GQQ9, sequence (Q6GQQ9 whole entry): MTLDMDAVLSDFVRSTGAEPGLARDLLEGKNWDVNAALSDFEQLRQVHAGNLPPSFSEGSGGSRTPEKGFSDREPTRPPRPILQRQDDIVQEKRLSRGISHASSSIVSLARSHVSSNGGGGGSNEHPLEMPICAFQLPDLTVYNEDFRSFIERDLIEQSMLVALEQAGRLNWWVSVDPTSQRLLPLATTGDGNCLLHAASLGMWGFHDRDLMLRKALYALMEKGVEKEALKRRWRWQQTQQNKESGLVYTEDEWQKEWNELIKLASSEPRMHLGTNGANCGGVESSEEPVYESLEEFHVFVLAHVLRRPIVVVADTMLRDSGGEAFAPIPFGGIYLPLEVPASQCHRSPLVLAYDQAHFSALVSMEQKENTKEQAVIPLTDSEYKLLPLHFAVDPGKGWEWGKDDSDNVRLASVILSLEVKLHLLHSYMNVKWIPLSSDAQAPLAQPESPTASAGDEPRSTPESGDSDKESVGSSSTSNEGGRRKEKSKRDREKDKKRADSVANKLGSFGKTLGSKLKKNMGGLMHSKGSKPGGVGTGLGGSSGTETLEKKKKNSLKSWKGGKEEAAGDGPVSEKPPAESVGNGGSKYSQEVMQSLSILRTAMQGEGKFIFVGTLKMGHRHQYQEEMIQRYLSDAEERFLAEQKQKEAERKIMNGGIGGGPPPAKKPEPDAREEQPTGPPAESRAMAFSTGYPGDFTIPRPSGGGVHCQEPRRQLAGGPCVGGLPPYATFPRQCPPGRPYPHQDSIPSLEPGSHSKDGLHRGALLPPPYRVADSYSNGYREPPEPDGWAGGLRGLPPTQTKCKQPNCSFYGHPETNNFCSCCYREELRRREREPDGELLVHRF
UniProt Q9UGI0, sequence (Q9UGI0 whole entry): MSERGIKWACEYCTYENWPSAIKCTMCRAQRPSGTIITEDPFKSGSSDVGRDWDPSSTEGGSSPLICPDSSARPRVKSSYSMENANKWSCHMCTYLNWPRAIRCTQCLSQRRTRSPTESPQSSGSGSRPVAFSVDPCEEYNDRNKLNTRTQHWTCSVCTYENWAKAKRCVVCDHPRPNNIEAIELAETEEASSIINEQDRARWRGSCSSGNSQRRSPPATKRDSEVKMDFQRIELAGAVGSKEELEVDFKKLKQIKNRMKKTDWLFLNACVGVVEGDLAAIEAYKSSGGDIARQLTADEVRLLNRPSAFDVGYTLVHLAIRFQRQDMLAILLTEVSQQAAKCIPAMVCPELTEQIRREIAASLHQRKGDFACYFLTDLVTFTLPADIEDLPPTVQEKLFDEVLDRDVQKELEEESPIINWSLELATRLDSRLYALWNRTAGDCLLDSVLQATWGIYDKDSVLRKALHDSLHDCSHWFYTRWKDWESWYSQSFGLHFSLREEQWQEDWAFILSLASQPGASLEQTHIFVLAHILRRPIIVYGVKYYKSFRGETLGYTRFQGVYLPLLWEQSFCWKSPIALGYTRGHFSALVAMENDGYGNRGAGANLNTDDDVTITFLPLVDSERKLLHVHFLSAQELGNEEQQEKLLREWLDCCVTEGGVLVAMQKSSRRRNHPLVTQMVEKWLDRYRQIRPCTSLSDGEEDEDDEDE

Row | Target | log2 ratio of Biotin-Ahx-Ub-VS probe labelling
1 | USP54 (UniProt Q70EL1) | -0.823 (inactive)
2 | UniProt Q5T2D3 | 0.0194 (inactive)
3 | USP28 (UniProt Q96RU2) | -0.15 (inactive)
4 | UniProt Q70EL2 | -0.558 (inactive)
5 | USP22 (UniProt Q9UPT9) | -0.0429 (inactive)
6 | OTUD6B (UniProt Q8N6M0) | 0.00143 (inactive)
7 | EIF3F (UniProt O00303) | -0.18 (inactive)
8 | USP36 (UniProt Q9P275) | -0.0391 (inactive)
9 | USP16 (UniProt Q9Y5T5) | -0.0935 (inactive)
10 | UCHL5 (UniProt Q9Y5K5) | 0.0333 (inactive)
11 | OTUD7B (UniProt Q6GQQ9) | -0.213 (inactive)
12 | USP14 (UniProt P54578) | 0.0498 (inactive)
13 | USP7 (UniProt Q93009) | -0.461 (inactive)
14 | USP34 (UniProt Q70CQ2) | 0.583 (inactive)
15 | OTUB1 (UniProt Q96FW1) | -0.0139 (inactive)
16 | USP9X (UniProt Q93008) | 0.0933 (inactive)
17 | COPS5 (UniProt Q92905) | -0.406 (inactive)
18 | USP10 (UniProt Q14694) | -0.0484 (inactive)
19 | USP46 (UniProt P62068) | 0.0166 (inactive)
20 | YOD1 (UniProt Q5VVQ6) | 0.102 (inactive)
21 | BAP1 (UniProt Q92560) | -0.341 (inactive)
22 | UniProt P51784 | 0.0941 (inactive)
23 | USP25 (UniProt Q9UHP3) | -0.562 (inactive)
24 | UniProt Q9UGI0 | 0.0381 (inactive)
